test system: Plasmodium falciparum; experiment: GSK_TCMDC: Inhibition of Plasmodium falciparum 3D7 in whole red blood cells, using parasite LDH activity as an index of growth. Test compounds present at 2uM; format: functional

Row | SMILES | Inhibition [%]
1 | O=C(/C=C/c1ccc(C(F)(F)F)cc1)NCCCCCN1CCCN(C(=O)Nc2ccc(Cl)c(C(F)(F)F)c2)CC1 | 99
2 | COc1cc(C)c(NC(=O)c2cccc3c(=O)c(C)c(-c4ccccc4)oc23)cc1OC | 86
3 | Cl.O=C1Nc2ccc3ncccc3c2/C1=C/Nc1ccc(N2CCN(CCO)CC2)cc1 | 86
4 | OC(CNCCc1ccccc1)Cn1c2ccc(Cl)cc2c2cc(Cl)ccc21 (configuration not stated) | 98
5 | CC(C)CCNC(=O)[C@@H]1[C@H]2C(=O)N(C3CCCCC3)C(=O)[C@H]2[C@H]2C=C[C@@H]3C(c4ccc(C(C)(C)C)cc4)=NO[C@@H]3N21 | 96
6 | Cc1[nH]c(C)c(-c2ccc(OCCn3cnc(Cl)c3Cl)cc2)c(=O)c1Br | 95
7 | CCCCCOc1ccc(C(O)C(CCC(CN2CCCCCC2)C(O)c2ccc(OCCCCC)cc2)CN2CCCCCC2)cc1.Cl (configuration not stated) | 99
8 | CS(=O)(=O)CCNCc1cccc(-c2cc3c(Nc4ccc5c(cnn5Cc5ccccc5)c4)ncnc3s2)c1.O=C(O)C(F)(F)F | 100
9 | O=[N+]([O-])c1cccc(NC(=S)N2CCCN(Cc3ccc(C(F)(F)F)cc3)CC2)c1 | 90
10 | CC1CN(Cc2ccc(-c3ccc(-c4nc5ccccc5[nH]4)cc3)cc2)CC(C)O1.O=C(O)C(F)(F)F (configuration not stated) | 98
11 | CCc1cccc2c(C#N)cn(CC(=O)Nc3ccc(OC)cc3)c12 | 97
12 | CC(C)c1sc(N2CCN(C)CC2)nc1C(=O)Nc1ccc(F)cc1C(F)(F)F.O=C(O)C(F)(F)F | 100

From ChEMBL document CHEMBL1157539, “Thousands of chemical starting points for antimalarial lead identification” (Nature, 2010)
